This note sets out measurements from PubChem BioAssay (EPA / NIEHS).

The source made the active and inactive calls. Rule for the calls: active = hit-call score of the fitted dose curve at least 0.9, where 1 is the maximum; inactive = score below 0.9.

A short description of test [1]: ATG_GRE_CIS: Attagene CIS-FACTORIAL HepG2 Assay for human Glucocorticoid Response Elements (GRE) (AID 2282947). Particulars: HepG2 GRE cis-reporter, Attagene multiplex mRNA; actives raise or lower the signal. In short, it runs like this:
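Following 24 h chemical exposure of transiently transfected HepG2 cells, total RNA was reverse-transcribed and reporter cDNA amplified, fluorescently labelled and sized by capillary electrophoresis. Signal gain or loss was fitted relative to DMSO vehicle.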

Test [2] is described as follows: ATG_ISRE_CIS: Attagene CIS-FACTORIAL HepG2 Assay for human Interferon Regulatory Factor 1 (IRF1) binding to an Interferon-Stimulated Response Element (ISRE) (AID 2282948). Particulars: HepG2 ISRE cis-reporter (Attagene), mRNA transcription readout; actives raise or lower the signal. In outline: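 Transiently transfected HepG2 cells carrying cis-element reporter units, dosed 24 hours. Reporter mRNA quantified by RT-PCR, fluorescent primer extension, HpaI digestion and capillary electrophoresis. Bidirectional fitting relative to DMSO.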

Test [3] is described as follows: ATG_M_32_CIS: Attagene CIS-FACTORIAL HepG2 Assay for M32 Transcription Factor (Internal Marker) (AID 2282949).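 Note: background control marker of the multiplexed CIS panel rather than a real target.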 Particulars: HepG2 Attagene cis-factorial M32 reporter, mRNA; actives raise or lower the signal. In short, it runs like this: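 HepG2 cells transiently transfected with multiplexed cis-regulated reporter units, dosed 24 h. Reporter mRNA quantified by RT-PCR, 6-FAM labelling, HpaI digestion and capillary electrophoresis; bidirectional fit vs DMSO.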

Test [4] in a line: ATG_M_06_CIS: Attagene CIS-FACTORIAL HepG2 Assay for M06 Transcription Factor (Internal Marker) (AID 2282950). To be noted: HepG2 Attagene CIS-FACTORIAL M06 internal marker reporter; actives raise or lower the signal. In outline:
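Fluorescence-labelled RT-PCR products from cis-promoter reporter units, cut with HpaI and resolved by capillary electrophoresis, give the signal. Cells are human HepG2, dosed for 24 h. Serves as background control, fitted relative to DMSO.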

Test [5] concerns the target Hepatocyte nuclear factor 6 (Homo sapiens) (UniProt Q9UBC0). As to the kind of experiment: ATG_HNF6_CIS: Attagene CIS-FACTORIAL HepG2 Assay for human Hepatocyte Nuclear Factor 6 (HNF6) (AID 2282952). Particulars: HepG2 Attagene cis-factorial HNF6 reporter transcription; actives raise or lower the signal. In outline: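 HepG2, transient MRTU transfection (cis promoters); 24 h chemical exposure; total RNA → oligo(dT) RT → PCR → 6-FAM labelling → HpaI cut → CE; bidirectional fit vs DMSO.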

Test [6] deals with Heat shock factor protein 1 (Homo sapiens) (UniProt Q00613). As to the kind of experiment: ATG_HSE_CIS: Attagene CIS-FACTORIAL HepG2 Assay for human Heat Shock Transcription Factor 1 (HSE) (AID 2282953). Particulars: HepG2 HSE cis-reporter, Attagene RNA transcription; actives raise or lower the signal. In short, it runs like this:
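After a 24 h incubation with test chemical, transfected HepG2 cells were harvested for RNA; reporter transcripts were measured by RT-PCR and capillary electrophoresis. Values reflect gain or loss of signal relative to DMSO.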

Test [7] can be described thus: ATG_MRE_CIS: Attagene CIS-FACTORIAL HepG2 Assay for human Metal Responsive Element (MRE) (AID 2282954). Particulars: HepG2 MRE cis-reporter transcription, Attagene multiplex; actives raise or lower the signal. In outline:
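Step one: transfect HepG2 with cis-regulated reporter units. Step two: dose 24 h. Step three: isolate RNA, RT-PCR, 6-FAM label, HpaI digest, capillary electrophoresis. Fit bidirectionally to DMSO.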

The nature of test [8]: ATG_PBREM_CIS: Attagene CIS-FACTORIAL HepG2 Assay for human Phenobarbital-responsive Enhancer Module (PBREM) (AID 2282955). Particulars: HepG2 PBREM cis-reporter, Attagene multiplexed transcription; actives raise or lower the signal. In short, it runs like this:
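Endogenous transcription factors in human liver HepG2 cells drive a PBREM cis-element reporter, whose transcript level after 24 h treatment is quantified by RT-PCR with capillary electrophoresis; activity fitted in both directions against DMSO.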

The target in test [9] is Paired box protein Pax-6 (Homo sapiens) (UniProt P26367). As to the kind of experiment: ATG_Pax6_CIS: Attagene CIS-FACTORIAL HepG2 Assay for human Paired Box 6 (PAX6) (AID 2282956). Particulars: HepG2 CIS-FACTORIAL PAX6 reporter transcription, RNA readout; actives raise or lower the signal. In outline: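 HepG2 cells transiently transfected with cis-promoter-driven multiplexed reporter units sensing endogenous transcription factor activity; 24 h chemical exposure. Reporter mRNA quantified by RT-PCR, 6-FAM labelling, HpaI digestion and capillary electrophoresis; bidirectional fit versus DMSO baseline.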

Test [10] can be described thus: ATG_PXRE_CIS: Attagene CIS-FACTORIAL HepG2 Assay for human Pregnane X Receptor Element (PXRE) (AID 2282957). To be noted: HepG2 Attagene CIS-FACTORIAL PXRE reporter, mRNA; actives raise or lower the signal. In short, it runs like this: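 Transfect HepG2 with MRTUs (cis promoter elements); dose chemical, incubate 24 h; isolate RNA, RT with oligo(dT), PCR, 6-FAM label, HpaI cut, CE. Gain/loss fit vs DMSO.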

Test [11] can be described thus: ATG_PPRE_CIS: Attagene CIS-FACTORIAL HepG2 Assay for human Peroxisome Proliferator-activated Response Element (PPRE) (AID 2282958). Particulars: HepG2 PPRE cis-element reporter, Attagene transcription factor profiling; actives raise or lower the signal. In outline: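 HepG2, transient MRTU transfection (cis promoter elements, endogenous TFs). 24 h dosing. RNA → oligo(dT) RT → PCR → 6-FAM primer extension → HpaI digest → CE. Bidirectional fit vs DMSO.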

A short description of test [12]: ATG_Sox_CIS: Attagene CIS-FACTORIAL HepG2 Assay for human SRY-box transcription factor (SOX) (AID 2282960). To be noted: HepG2 Attagene cis-factorial SOX reporter, mRNA; actives raise or lower the signal. In short, it runs like this: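 Endogenous factor activity in human liver HepG2 cells carrying transfected cis-regulated reporter units. RNA taken 24 h post-dose, reverse-transcribed, PCR-amplified and sized by capillary electrophoresis. Gain or loss of signal fitted relative to DMSO.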

Test [13] deals with Transcription factor Sp1 (Homo sapiens) (UniProt P08047). Description: ATG_Sp1_CIS: Attagene CIS-FACTORIAL HepG2 Assay for human Specificity Protein 1 (Sp1) (AID 2282961). To be noted: HepG2 Sp1 cis-reporter transcription, actives raise or lower the signal. In outline: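 Transient MRTU-transfected HepG2, 24 h compound exposure. Total RNA → oligo(dT) RT → PCR of reporter → 6-FAM primer extension → HpaI digest → CE. Endpoint fitted both directions vs DMSO.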

The nature of test [14]: ATG_SREBP_CIS: Attagene CIS-FACTORIAL HepG2 Assay for human Sterol Regulatory Element Binding (SREBP) (AID 2282962). Particulars: HepG2 Attagene cis-factorial SREBP reporter, mRNA; actives raise or lower the signal. In short, it runs like this:
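HepG2 cells transiently transfected with multiplexed cis-promoter reporter units sensing endogenous transcription factors; reporter mRNA measured 24 h after dosing by RT-PCR, 6-FAM labeling, HpaI digestion and capillary electrophoresis. Bidirectional fit versus DMSO.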

Test [15] deals with Signal transducer and activator of transcription 3 (Homo sapiens) (UniProt P40763). Description: ATG_STAT3_CIS: Attagene CIS-FACTORIAL HepG2 Assay for human Signal Transducer and Activator of Transcription 3 (STAT3) (AID 2282963). To be noted: HepG2, Attagene cis-factorial STAT3 reporter transcription; actives raise or lower the signal. In outline:
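Transcript-level reporter assay. HepG2 transient MRTU transfection, 24 h exposure, fluorescence detection after RT-PCR and CE; DMSO baseline.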

The nature of test [16]: ATG_TA_CIS: Attagene CIS-FACTORIAL HepG2 Assay for human TA Basal Promoter (AID 2282964). To be noted: HepG2 Attagene CIS-factorial TA basal promoter reporter; actives raise or lower the signal. In outline: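 Multiplexed mRNA reporter assay, HepG2, 24 h. Reporter cDNA amplified, 6-FAM primer-extended, HpaI-cut, CE-sized; DMSO = negative control and baseline.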
Test [17] can be described thus: ATG_TCF_b_cat_CIS: Attagene CIS-FACTORIAL HepG2 Assay for human T-Cell-Factor with beta-catenin (TCF/b-cat) (AID 2282965). Particulars: HepG2 TCF/beta-catenin cis-reporter transcription, actives raise or lower the signal. In outline:
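Using capillary electrophoresis as the read-out, labelled reporter cDNA fragments from transiently transfected HepG2 were sized and quantified. Exposure lasted 24 hours; activity in either direction was referenced to DMSO.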

Test [18] is described as follows: ATG_RORE_CIS: Attagene CIS-FACTORIAL HepG2 Assay for human RAR-related Orphan Receptor Element (RORE) (AID 2282959). Particulars: HepG2 Attagene cis-factorial RORE reporter, mRNA; actives raise or lower the signal. In short, it runs like this:
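Transient MRTU transfection of human HepG2 liver cells (FuGene 6); 24 h compound exposure; TriZol RNA, oligo(dT) RT, PCR, FAM labeling, HpaI cut, CE fragment analysis. DMSO = negative control/baseline.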

Test [19] has as its target Hypoxia-inducible factor 1-alpha (Homo sapiens) (UniProt Q16665). Description: ATG_HIF1a_CIS: Attagene CIS-FACTORIAL HepG2 Assay for human Hypoxia Inducible Factor 1 (HIF1A) (AID 2282951). To be noted: HepG2 Attagene cis-factorial HIF1a reporter transcription; actives raise or lower the signal. In short, it runs like this:
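Transient MRTU transfection of human HepG2 liver cells, 24 h compound treatment, then total RNA isolation, oligo(dT) reverse transcription, PCR amplification, fluorescent labelling and capillary electrophoresis of reporter fragments. Gain or loss relative to DMSO.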

Chain of Hepatocyte nuclear factor 6 (Homo sapiens) (Q9UBC0 whole entry, looked up): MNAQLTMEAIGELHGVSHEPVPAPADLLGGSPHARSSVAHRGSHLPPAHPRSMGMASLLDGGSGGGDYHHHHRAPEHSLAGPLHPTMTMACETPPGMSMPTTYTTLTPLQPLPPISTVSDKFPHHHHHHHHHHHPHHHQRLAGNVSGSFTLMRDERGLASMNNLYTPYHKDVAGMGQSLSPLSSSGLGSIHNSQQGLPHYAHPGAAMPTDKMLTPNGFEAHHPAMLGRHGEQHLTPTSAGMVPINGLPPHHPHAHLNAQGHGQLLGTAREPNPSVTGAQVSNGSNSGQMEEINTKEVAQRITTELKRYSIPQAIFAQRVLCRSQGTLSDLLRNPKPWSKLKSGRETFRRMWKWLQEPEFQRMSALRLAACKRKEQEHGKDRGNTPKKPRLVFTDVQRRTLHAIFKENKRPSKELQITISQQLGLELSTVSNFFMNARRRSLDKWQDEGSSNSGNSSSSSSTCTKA
Chain of Transcription factor Sp1 (Homo sapiens) (P08047 whole entry, looked up): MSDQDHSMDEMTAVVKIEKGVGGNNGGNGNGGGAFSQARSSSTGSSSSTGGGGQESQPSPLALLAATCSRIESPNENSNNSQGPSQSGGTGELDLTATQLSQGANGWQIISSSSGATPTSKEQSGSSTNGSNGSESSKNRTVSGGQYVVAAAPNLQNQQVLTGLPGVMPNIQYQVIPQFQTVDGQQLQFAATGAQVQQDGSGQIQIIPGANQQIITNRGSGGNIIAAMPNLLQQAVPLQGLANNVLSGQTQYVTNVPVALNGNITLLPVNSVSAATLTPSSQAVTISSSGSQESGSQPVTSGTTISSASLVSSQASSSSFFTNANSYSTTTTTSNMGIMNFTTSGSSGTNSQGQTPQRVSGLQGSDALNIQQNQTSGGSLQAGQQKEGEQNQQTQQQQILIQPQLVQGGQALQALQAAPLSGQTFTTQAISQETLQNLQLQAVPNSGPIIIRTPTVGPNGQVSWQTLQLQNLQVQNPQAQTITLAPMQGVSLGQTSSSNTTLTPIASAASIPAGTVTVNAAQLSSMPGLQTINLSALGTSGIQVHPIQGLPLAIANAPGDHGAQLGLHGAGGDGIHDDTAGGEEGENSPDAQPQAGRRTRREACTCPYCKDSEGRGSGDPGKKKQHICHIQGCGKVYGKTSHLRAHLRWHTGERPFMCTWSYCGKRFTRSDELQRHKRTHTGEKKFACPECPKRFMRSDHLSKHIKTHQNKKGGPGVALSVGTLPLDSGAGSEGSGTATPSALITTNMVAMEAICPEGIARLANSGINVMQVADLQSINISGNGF
Chain of Signal transducer and activator of transcription 3 (Homo sapiens) (P40763 whole entry, looked up): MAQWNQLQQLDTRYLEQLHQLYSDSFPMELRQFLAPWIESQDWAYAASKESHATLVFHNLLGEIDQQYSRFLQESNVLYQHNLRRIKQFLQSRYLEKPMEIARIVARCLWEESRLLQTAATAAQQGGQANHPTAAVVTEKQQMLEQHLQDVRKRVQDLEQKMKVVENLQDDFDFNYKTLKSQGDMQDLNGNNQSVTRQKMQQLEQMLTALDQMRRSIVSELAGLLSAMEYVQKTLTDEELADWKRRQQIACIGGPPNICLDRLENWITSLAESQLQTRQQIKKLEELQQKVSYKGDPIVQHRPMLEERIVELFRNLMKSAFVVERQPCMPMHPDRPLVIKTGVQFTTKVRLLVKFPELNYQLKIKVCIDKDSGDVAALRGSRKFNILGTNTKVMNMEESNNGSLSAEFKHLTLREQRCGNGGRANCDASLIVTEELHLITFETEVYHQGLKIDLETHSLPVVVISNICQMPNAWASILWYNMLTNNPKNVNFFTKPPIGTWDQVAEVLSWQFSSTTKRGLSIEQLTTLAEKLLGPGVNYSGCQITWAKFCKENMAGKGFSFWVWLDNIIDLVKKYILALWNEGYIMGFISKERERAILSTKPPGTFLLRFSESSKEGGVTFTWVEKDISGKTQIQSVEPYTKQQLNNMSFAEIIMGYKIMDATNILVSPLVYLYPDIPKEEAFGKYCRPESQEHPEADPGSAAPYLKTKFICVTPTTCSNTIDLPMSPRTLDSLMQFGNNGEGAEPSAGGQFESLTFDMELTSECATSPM
Chain of Paired box protein Pax-6 (Homo sapiens) (P26367 whole entry, looked up): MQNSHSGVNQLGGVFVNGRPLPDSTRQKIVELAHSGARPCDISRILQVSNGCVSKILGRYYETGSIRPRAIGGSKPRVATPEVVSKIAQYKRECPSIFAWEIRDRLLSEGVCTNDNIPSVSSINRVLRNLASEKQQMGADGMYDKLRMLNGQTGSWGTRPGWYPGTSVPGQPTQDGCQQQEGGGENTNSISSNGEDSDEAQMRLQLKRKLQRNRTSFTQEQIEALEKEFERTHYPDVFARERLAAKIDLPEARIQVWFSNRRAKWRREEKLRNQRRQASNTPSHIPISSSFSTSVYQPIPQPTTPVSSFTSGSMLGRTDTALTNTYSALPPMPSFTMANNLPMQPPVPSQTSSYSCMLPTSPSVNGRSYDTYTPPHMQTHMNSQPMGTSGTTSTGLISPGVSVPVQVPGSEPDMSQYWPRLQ
Chain of Heat shock factor protein 1 (Homo sapiens) (Q00613 whole entry, looked up): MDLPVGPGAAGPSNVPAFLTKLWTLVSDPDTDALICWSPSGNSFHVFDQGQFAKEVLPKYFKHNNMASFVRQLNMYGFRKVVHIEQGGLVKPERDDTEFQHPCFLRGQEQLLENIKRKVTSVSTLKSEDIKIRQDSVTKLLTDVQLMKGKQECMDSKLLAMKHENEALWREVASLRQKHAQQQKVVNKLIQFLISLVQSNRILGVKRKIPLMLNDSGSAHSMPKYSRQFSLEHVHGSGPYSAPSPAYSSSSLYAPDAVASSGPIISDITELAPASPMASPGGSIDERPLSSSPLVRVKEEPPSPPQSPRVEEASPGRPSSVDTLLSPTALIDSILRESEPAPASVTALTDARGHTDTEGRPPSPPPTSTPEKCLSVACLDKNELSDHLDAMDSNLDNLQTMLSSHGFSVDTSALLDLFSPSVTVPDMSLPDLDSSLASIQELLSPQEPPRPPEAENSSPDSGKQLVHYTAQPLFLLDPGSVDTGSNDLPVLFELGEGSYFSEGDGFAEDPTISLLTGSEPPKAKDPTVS
Chain of Hypoxia-inducible factor 1-alpha (Homo sapiens) (Q16665 whole entry, looked up, the tested form may be a part): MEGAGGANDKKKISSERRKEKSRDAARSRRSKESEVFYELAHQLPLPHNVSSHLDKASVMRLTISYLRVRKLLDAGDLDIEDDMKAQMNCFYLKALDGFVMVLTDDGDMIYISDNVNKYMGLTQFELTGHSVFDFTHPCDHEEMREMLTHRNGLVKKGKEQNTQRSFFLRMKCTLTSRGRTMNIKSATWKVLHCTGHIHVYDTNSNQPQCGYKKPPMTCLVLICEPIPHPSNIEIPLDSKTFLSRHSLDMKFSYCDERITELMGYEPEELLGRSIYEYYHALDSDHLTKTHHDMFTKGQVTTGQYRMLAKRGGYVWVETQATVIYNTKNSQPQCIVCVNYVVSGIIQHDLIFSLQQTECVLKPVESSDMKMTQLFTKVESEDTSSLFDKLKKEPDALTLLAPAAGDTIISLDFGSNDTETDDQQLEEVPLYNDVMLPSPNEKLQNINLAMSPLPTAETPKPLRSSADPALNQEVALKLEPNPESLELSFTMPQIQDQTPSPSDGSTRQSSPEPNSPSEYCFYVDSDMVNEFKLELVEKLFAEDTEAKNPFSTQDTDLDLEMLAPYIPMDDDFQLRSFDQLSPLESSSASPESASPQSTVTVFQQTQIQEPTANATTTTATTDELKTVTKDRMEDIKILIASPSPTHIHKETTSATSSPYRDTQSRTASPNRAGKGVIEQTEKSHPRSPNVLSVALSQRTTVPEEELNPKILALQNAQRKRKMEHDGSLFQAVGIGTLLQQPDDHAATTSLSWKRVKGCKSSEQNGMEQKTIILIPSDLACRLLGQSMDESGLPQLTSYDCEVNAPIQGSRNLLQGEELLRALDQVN

For the compound `Nc1cccc(S(=O)(=O)c2cccc(N)c2)c1`, the call in test [1], in test [2], in [3], in test [4], in test [5] and in test [6] was inactive. Moreover, the compound was classed as inactive in test [7], in [8], in [9], in test [10], in [11] and in [12]. For the same compound, the compound was classed as inactive in test [13], in test [14], in test [15], in [16] and in [17].
As to `CCCCCCCCCCCCN`, the compound was called inactive in test [1], in test [2], in [3], in [4], in [5] and in test [7]. Further, the result in test [8], in [9], in [10], in [11], in test [18] and in test [12] was inactive. The compound was classed as inactive in [13], in test [15] and in test [16]. Besides, the AC50 in test [14] is 18.1 µM (active).
Turning to `O=C(O)CCCCC1CCSS1` (centres undefined), the result in [1], in [2], in [3], in test [4], in test [5] and in [6] was inactive. Besides, the call in test [7], in [9], in test [10], in test [11], in test [18] and in test [12] was inactive. For the same compound, the outcome in test [13], in [14], in test [15], in test [16] and in test [17] was inactive.
Consider `CCCC1CCC(=O)O1` (centres undefined), for which the call in test [1], in test [2], in [3], in test [4], in test [5] and in test [6] was inactive. For the same compound, the compound was called inactive in test [7], in [8], in test [9], in [10], in [18] and in [12]. In addition, the outcome in [13], in test [14], in [15], in [16] and in [17] was inactive.
On to `O=[N+]([O-])c1ccc(Nc2ccc(Nc3ccccc3)c(S(=O)(=O)O)c2)c([N+](=O)[O-])c1`, for which the compound was called inactive in test [1], in test [2], in [4], in test [19], in test [5] and in test [8]. The compound was called inactive in [9], in test [12], in [14], in [15] and in [16]. Besides, the AC50 is 178 µM (active) in [6]; 100 µM (active) in test [7]; 27 µM (active) in test [10]; 40.1 µM (active) in test [18]; 134 µM (active) in test [17].
Take `O=C(O)CN(CCN(CC(=O)O)CC(=O)O)CCN(CC(=O)O)CC(=O)O`: the compound was called inactive in [1], in test [2], in test [3], in [4], in test [5] and in [6]. Moreover, the outcome in [8], in test [9], in [10], in test [11], in test [18] and in test [12] was inactive. In addition, the compound was classed as inactive in test [13], in test [14], in test [15], in test [16] and in test [17].
With `CCCCCCOC(=O)CCCCC`, the compound was called inactive in [1], in test [2], in test [4], in [19], in [5] and in [6]. The result in test [7], in [9], in [10], in test [18], in test [12] and in test [14] was inactive. The compound was classed as inactive in test [15] and in test [17].
Regarding `COc1ccc(Cl)cc1C`, the call in test [1], in test [2], in test [3], in [4], in test [5] and in test [6] was inactive. Moreover, the outcome in test [7], in test [9], in test [10], in test [18], in test [12] and in [13] was inactive. In addition, the result in [14], in test [16] and in test [17] was inactive.
